AMA1 RON2 block = disrupts binding of P. falciparum AMA1 to RON2; Potency, µM (doses to about 58.2 µM), inactives show at the highest dose activity change, negative = inhibition, most hits filed as inhibitors; AlphaScreen AMA1-biotinylated RON2 peptide binding; actives 0.2% (n = 360,000); AID 720542;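 also: 0% = vehicle wells and -100% = peptide control; nearly all actives have a fitted effect of over 45% in size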
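AMA1 (3D7) with his tag at 25 nM final met compounds first, then biotinylated RON2 peptide at 25 nM; detection used donor plus acceptor beads, 10 µg/mL apiece, read by AlphaScreen after 30 min at room temperature.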
AmpC detergent = inhibitors of E. coli AmpC beta-lactamase with detergent. P00811. AmpC hydrolysis of nitrocefin, absorbance 480 nm, 0.01% Triton. Potency, µM (doses to about 114 µM), inactives show top-dose activity change, negative = inhibition, usual class: inhibitors. actives 0.041% (n = 370,000);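 also: 0% = no-compound wells and -100% = no-enzyme wells; nearly all actives have a fitted effect of over 25% in size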
Target sequence (P00811 whole entry, looked up): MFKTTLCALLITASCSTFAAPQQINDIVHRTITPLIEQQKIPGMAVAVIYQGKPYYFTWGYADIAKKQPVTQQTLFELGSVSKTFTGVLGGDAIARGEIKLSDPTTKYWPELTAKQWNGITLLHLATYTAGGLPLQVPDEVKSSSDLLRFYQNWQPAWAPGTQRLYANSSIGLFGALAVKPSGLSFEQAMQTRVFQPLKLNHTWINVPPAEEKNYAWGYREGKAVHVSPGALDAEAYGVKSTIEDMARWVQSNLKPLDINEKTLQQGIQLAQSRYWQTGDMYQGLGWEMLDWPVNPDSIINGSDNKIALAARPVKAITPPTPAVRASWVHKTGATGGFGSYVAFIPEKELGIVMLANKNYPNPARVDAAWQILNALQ
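AmpC (5.3 nM in the dispensed reagent) in 20 mM phosphate pH 7.0 with 0.01% (detergent screen) or 0.0001% Triton X-100 was preincubated with compounds for 15 min at room temperature. Nitrocefin was then added from an 800 uM solution, and hydrolysis was followed at 480 nm.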
Pf growth 48h = P. falciparum growth inhibition at 48 hours (one generation); P. falciparum luciferase growth in erythrocytes, 48 h; Potency, µM (series often up to 28.7 µM), inactives show at the top dose activity change, negative = inhibition, actives largely listed as inhibitors; actives 5.9% (n = 310,000); AID 504832
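Erythrocytes infected with P. falciparum carrying an integrated firefly luciferase reporter (2% hematocrit, 0.1% parasitemia final) were exposed to compounds in RPMI 1640 with 0.5% Albumax at 37 C, 5% CO2. Growth inhibition was scored as reduced luminescence.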
AmpC no deterg = blocks E. coli AmpC beta-lactamase in detergent-free assay. P00811. Potency, µM (top dose mostly 57.1 µM), without a hit: top-dose activity change, negative = inhibition, hits mostly inhibitors. actives 0.52% (n = 330,000). AmpC nitrocefin hydrolysis, absorbance 480 nm, 0.0001% Triton. AID 485341;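 also: plate controls were no compound for no effect and no enzyme for full effect; nearly all actives have a fitted effect of over 20% in size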
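AmpC (5.3 nM in the dispensed reagent) in 20 mM phosphate pH 7.0 with 0.01% (detergent screen) or 0.0001% Triton X-100 was preincubated with compounds for 15 min at room temperature. Nitrocefin was then added from an 800 uM solution, and hydrolysis was followed at 480 nm.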
HCV inhibitor = inhibitors of hepatitis C virus infection | actives 3.4% (n = 340,000) | Potency, µM (titrated, usually from 41.8 µM), for the others: top-dose activity change, negative = inhibition, most hits filed as inhibitors | Huh7.5.1 HCVcc-Cre infection, luciferase reporter, 44 h
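Reporter virus HCVcc-Cre (~0.5 moi) infects cells exposed to compound; seeding density 1,000 cells/well with 4 h settling beforehand. Luminescence, 15 sec read, taken 44 h post-infection following a 15 min RT substrate incubation.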
Pf growth 96h = inhibits malaria parasite growth, 96 h. P. falciparum luciferase reporter growth, 96 h. Potency, µM (series often up to 28.7 µM), for inactives: at the highest dose activity change, negative = inhibition, hits mostly inhibitors. actives 6.9% (n = 320,000). AID 504834
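Delayed-death screen, second-generation endpoint: infected erythrocytes, 2% hematocrit, 0.05% parasitemia final; 96 hours at 37 C, 5% CO2; luciferase detection reagent; luminescence decrease equals reduced growth.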
The depositor's hits bear a star; u = inconclusive; x = no result shown; [ ] = remark or other dose. An excerpt weighted towards active compounds, which were near 11% of everything screened. Calls follow the shape of the dose curve; as a rule, active = well fitted curve in the direction sought with a large enough effect; inconclusive = small, poorly fitted or top-dose-only effect, or another doubt; inactive = no such curve, though single readings can be large; an effect the other way counts as inactive or inconclusive. Unless noted, % is scaled to controls: 0 for no effect and ±100 for the full control effect; potency is read from the fitted curve at half-maximal effect.

SMILES | AMA1 RON2 block | AmpC detergent | Pf growth 48h | AmpC no deterg | HCV inhibitor | Pf growth 96h
CCOC(=O)c1cnc2ccc(OCC)cc2c1N1CCN(C)CC1 | -9% | 5% | 8.3µM* | 32% | u | 0%
CCOC(=O)C(NCc1ccc(F)cc1)(NC(=O)c1ccccc1)C(F)(F)F (stereo unspecified) | 4% | 1% | -20% | -1% | -6% | 10µM*
CC(=O)Nc1ccc(C23CC4CC(CC(C4)C2)C3)cc1 | -7% | -1% | -11% | 62% | -1% | 67%
Cc1ccc(Nc2nc(-c3ccc(S(=O)(=O)N4CCOCC4)cc3)cs2)cc1Cl | -20% | -8% | 10µM* | -12% | 9% | -11%
CCN(CC(=O)Nc1ccc2c(c1)OCCO2)C(=O)COc1cc(C)ccc1Cl | 24% | -15% | 12% | -14% | u | -21%
Cc1ccc(S(=O)(=O)Nc2ccc(-c3csc(-c4ccccc4)n3)cc2)cc1 | -1% | u | 16% | -35% | 10µM* | -29%
COC1OC(COC(=O)c2ccccc2)C(OC(=O)c2ccccc2)C1OC(=O)c1ccccc1 (stereo unspecified) | 1% | -6% | u | -2% | -1% | u
CCOc1ccc(Br)cc1CNc1ccc2c(c1)OCCO2 | 32µM* | -14% | -21% | -43% | 11µM* | -8%
COc1ccc2c(c1)nc1n2CN(CC2CCCO2)CN1Cc1ccccc1 (stereo unspecified) | x | -8% | 9.3µM* | -24% | x | 12µM*
c1cncc(-c2nc(N3CCOCC3)c3ccccc3n2)c1 | -11% | -3% | u | 25% | u | x
COc1cccc(C(=O)NC(=S)Nc2ccccc2N2CCCCC2)c1 | 26% | 4% | 7.4µM* | -23% | u | u
CC(=O)N1CCCc2cc(S(=O)(=O)N3CCC(C(=O)NCc4ccc(N(C)C)cc4)CC3)ccc21 | x | -5% | x | x | x | x
CCOc1ccccc1CNC(=O)Cn1cc2c(n1)-c1c(oc(C(=O)N3CCCC3)c1C)CC2 | x | 14% | x | x | x | x
CC(=O)c1ccc(N2CCN(C(=O)Cn3ncc4c3-c3ccccc3OC4)CC2)cc1 | x | -1% | x | x | x | x
CCC1CCc2sc(C(=O)NCc3ccccn3)cc2C1 (stereo unspecified) | 79% | 1% | -16% | 33% | -9% | u
COc1ccc(-c2ccc(C(=O)NCc3ccccc3)c3occc23)c(C)c1 | -4% | x | x | x | x | x
COc1ccc(S(=O)(=O)N2CCN(C(=O)COc3ccc(C)c(C)c3)CC2)cc1OC | -4% | -10% | 10µM* | 137% | u | 1%
COc1cccc(OC)c1C(=O)Nn1c(-c2cccc(C)c2)nc2ccccc2c1=O | -9% | 2% | -22% | -2% | -27% | u
CCc1cc(-c2n[nH]c(C)c2-c2ccccc2Cl)c(O)cc1OC | 61% | 3% | u | -39% | u | -14%
O=C1c2ccccc2C(=O)N1OS(=O)(=O)c1ccc(F)cc1 | -8% | 45µM* | 18% | -29% | 2% | 24%
CC(=O)NC(c1cc(F)c2cccnc2c1O)C(C)C (stereo unspecified) | x | 2% | u | 6% | x | u
O=C(NC1CCCCCC1)c1cc(S(=O)(=O)N2CCCCC2)ccc1N1CCOCC1 | -13% | 0% | 12µM* | 105% | 6% | u
O=S(=O)(c1ccc(Br)cc1)c1nc(-c2cccs2)oc1SCc1ccccc1F | x | 7% | x | x | x | x
Cc1cc(C)n(CCNC(=O)c2cc(COc3ccc4ncccc4c3)on2)n1 | 24% | 2% | u | 21% | u | -28%
COc1cccc(N(C(=O)Cn2nnc(-c3ccc(Cl)cc3)n2)C(C(=O)NCC2CCCO2)c2ccc(C)cc2)c1 (stereo unspecified) | -7% | -2% | -17% | -13% | 18% | u
SMILES | AMA1 RON2 block | AmpC detergent | Pf growth 48h | AmpC no deterg | HCV inhibitor | Pf growth 96h
COc1ccc([N+](=O)[O-])c(S(=O)(=O)c2ccccc2)n1 | -11% | u | -8% | -28% | u | u
O=C(Cn1cnc2ccccc2c1=O)N1CCN(Cc2ccc3c(c2)OCO3)CC1 | -19% | u | x | 6% | -17% | u
O=C(Nc1ccc(F)c(F)c1)c1ccc2c(c1)OCO2 | -2% | u | 168% | -17% | -13% | 2.3µM*
Cc1ccc(-n2c(CNc3cccc(Cl)c3)n[nH]c2=S)cc1 | 65% | -3% | 8.3µM* | -32% | 15% | 81%
CCCSc1ncc(Cl)c(C(=O)Nc2scc(-c3ccc(C)cc3)c2C(=O)OCC)n1 | x | 14% | x | x | x | x
CN(CCOc1ccc(-c2ccn(S(=O)(=O)c3c(Cl)cccc3Cl)n2)cc1)c1ccccn1 | -2% | -23% | u | -17% | 16% | 2.6µM*
COc1ccc(CCN(C(=O)C(F)(F)F)C(C(=O)NC2CCCC2)c2cccs2)cc1OC (stereo unspecified) | -5% | -4% | u | u | -18% | 7.4µM*
CN(C(=O)c1ccc(OC2CCN(CCc3ccccc3)CC2)cc1)C1CCOCC1 | 2% | 5% | -2% | 20% | 15% | 9.3µM*
Cc1cc(NC(=O)c2ccco2)ncc1NC(=O)Cc1ccccc1 | 14% | u | 79% | -13% | 6% | 8.3µM*
Cc1ccc(S(=O)(=O)C(C#N)c2nc3ccccc3nc2N2CC(C)OC(C)C2)cc1C (stereo unspecified) | 42% | u | 13µM* | -34% | -2% | u
Cn1c(/C=C/c2ccc(Cl)cc2)c([N+](=O)[O-])c(=O)n(C)c1=O | -5% | -1% | u | -1% | u | 3%
Cc1csc(Nc2nc(N)c(C(=O)Nc3ccccc3)o2)n1 | 21% | -1% | 5%[0.00184 µM] | -32% | -28% | 3.3µM*
CN(C)c1ccc(C(=O)OCC(=O)Nc2ccc(N3CCOCC3)cc2)cc1 | -1% | 0% | u | -17% | 1% | 14%
Cc1ccc(C(C)NC(=O)C2CCCC2)c(C)c1 (stereo unspecified) | -2% | -18% | -15% | -11% | -3% | 59%
COc1ccc(C2C(C#N)=C(N)N(c3cccnc3)C3=C2C(=O)CCC3)cc1Cn1cc([N+](=O)[O-])cn1 (stereo unspecified) | 111% | u | u | 5% | -3% | u
CC1(c2ccccc2)CC(c2ccccc2)=Nc2nonc2N1 (stereo unspecified) | -1% | -12% | 1.5µM* | u | -14% | u
Cc1cccc(-n2c(=O)c3c(c4cc(C)ccc4n3C)n(CC(=O)NCC3CCCO3)c2=O)c1 (stereo unspecified) | x | 2% | x | x | x | x
CCOC(=O)N1CCN(CC(=O)Nc2ccc([N+](=O)[O-])cc2C(=O)Nc2ccccc2F)CC1 | 15% | -12% | 12µM* | 13% | u | u
